# About 410 targets per protein were measured; listed, in parts, are those with the strongest signals and a random draw of the rest.
# Legend:
# Assay in all cases: glycan array binding signal (z-score within array); higher = stronger binding
# Conditions in all cases: glycan notation: IUPAC condensed, linker removed
# Fuc(a1-2)Gal(b1-3)GalNAc = target: Fuc(a1-2)Gal(b1-3)GalNAc
# Summary of the method: (§1)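 The binding signal is a Z-score computed within each array. Data were drawn from 3228 arrays in the Consortium for Functional Glycomics database, restricted to those with a known protein sequence. Scores were averaged over arrays of the same protein sequence at different concentrations or buffers, and over linkers, and negative values can be taken as non-binding.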
# [1] = target: Fuc(a1-2)Gal(b1-3)[Fuc(a1-4)]GlcNAc(b1-3)[Gal(b1-4)GlcNAc(b1-6)]Gal(b1-4)Glc
# Summary of the method: as §1
# [2] = target: Fuc(a1-2)[Gal(a1-3)]Gal(b1-4)GlcNAc(b1-6)GalNAc
# Summary of the method: as §1
# [3] = target: Fuc(a1-2)[GalNAc(a1-3)]Gal(b1-3)GalNAc(a1-3)[Fuc(a1-2)]Gal(b1-4)GlcNAc
# Summary of the method: as §1
# [4] = target: Fuc(a1-2)[GalNAc(a1-3)]Gal(b1-3)GlcNAc
# Summary of the method: as §1
# [5] = target: Fuc(a1-2)[GalNAc(a1-3)]Gal(b1-3)GlcNAc(b1-6)GalNAc
# Summary of the method: as §1
# [6] = target: Fuc(a1-2)[GalNAc(a1-3)]Gal(b1-4)GlcNAc(b1-3)Gal(b1-4)GlcNAc
# Summary of the method: as §1
# [7] = target: Fuc(a1-2)[GalNAc(a1-3)]Gal(b1-4)GlcNAc(b1-3)Gal(b1-4)GlcNAc(b1-3)Gal(b1-4)GlcNAc
# Summary of the method: as §1
# [8] = target: Fuc(a1-2)[GalNAc(a1-3)]Gal(b1-4)GlcNAc(b1-6)GalNAc
# Summary of the method: as §1
# [9] = target: Fuc(a1-2)[GalNAc(a1-3)]Gal(b1-4)[Fuc(a1-3)]GlcNAc
# Summary of the method: as §1
# [10] = target: Gal(a1-3)Gal(b1-3)GlcNAc(b1-6)GalNAc
# Summary of the method: as §1
# Gal(a1-3)Gal(b1-4)Glc = target: Gal(a1-3)Gal(b1-4)Glc
# Summary of the method: as §1
# Gal(a1-4)GlcNAc = target: Gal(a1-4)GlcNAc
# Summary of the method: as §1
# [11] = target: Gal(b1-3)GlcNAc(b1-6)[Gal(b1-3)]GalNAc
# Summary of the method: as §1
# Gal(b1-4)Glc6S = target: Gal(b1-4)Glc6S
# Summary of the method: as §1
# Gal(b1-4)GlcNAc(b1-2)Man = target: Gal(b1-4)GlcNAc(b1-2)Man
# Summary of the method: as §1
# [12] = target: Gal(b1-4)GlcNAc(b1-2)[Gal(b1-4)GlcNAc(b1-4)]Man(a1-3)[Gal(b1-4)GlcNAc(b1-2)Man(a1-6)]Man(b1-4)GlcNAc(b1-4)GlcNAc
# Summary of the method: as §1
# [13] = target: Gal(b1-4)GlcNAc(b1-2)[Gal(b1-4)GlcNAc(b1-4)]Man(a1-3)[GlcNAc(b1-4)][Gal(b1-4)GlcNAc(b1-2)[Gal(b1-4)GlcNAc(b1-6)]Man(a1-6)]Man(b1-4)GlcNAc(b1-4)GlcNAc
# Summary of the method: as §1
# [14] = target: Gal(b1-4)GlcNAc(b1-3)Gal(b1-4)GlcNAc(b1-3)Gal(b1-4)GlcNAc(b1-2)Man(a1-3)[Gal(b1-4)GlcNAc(b1-3)Gal(b1-4)GlcNAc(b1-3)Gal(b1-4)GlcNAc(b1-2)Man(a1-6)]Man(b1-4)GlcNAc(b1-4)[Fuc(a1-6)]GlcNAc
# Summary of the method: as §1
# [15] = target: Gal(b1-4)GlcNAc(b1-6)[Gal(b1-4)GlcNAc(b1-3)]GalNAc
# Summary of the method: as §1
# [16] = target: Gal3S(b1-4)[Fuc(a1-3)]GlcNAc6S
# Summary of the method: as §1
# Gal3S4S(b1-4)GlcNAc = target: Gal3S4S(b1-4)GlcNAc
# Summary of the method: as §1
# GalNAc3S(b1-4)GlcNAc = target: GalNAc3S(b1-4)GlcNAc
# Summary of the method: as §1
# GalNAc6S(b1-4)GlcNAc = target: GalNAc6S(b1-4)GlcNAc
# Summary of the method: as §1
# [17] = target: GlcNAc(b1-2)Man(a1-3)[GlcNAc(b1-2)Man(a1-6)]Man(b1-4)GlcNAc(b1-4)GlcNAc
# Summary of the method: as §1
# GlcNAc(b1-6)GalNAc = target: GlcNAc(b1-6)GalNAc
# Summary of the method: as §1
# Kdn(a2-3)Gal(b1-3)GalNAc = target: Kdn(a2-3)Gal(b1-3)GalNAc
# Summary of the method: as §1
# [18] = target: Man(a1-2)Man(a1-3)[Man(a1-2)Man(a1-6)]Man
# Summary of the method: as §1
# [19] = target: Man(a1-3)[Man(a1-6)]Man(a1-6)[Man(a1-3)]Man(b1-4)GlcNAc(b1-4)GlcNAc
# Summary of the method: as §1
# [20] = target: Neu5Ac(a2-3)Gal(b1-3)GlcNAc(b1-3)Gal(b1-3)GlcNAc
# Summary of the method: as §1
# [21] = target: Neu5Ac(a2-3)Gal(b1-3)GlcNAc(b1-4)Gal(b1-4)Glc
# Summary of the method: as §1
# [22] = target: Neu5Ac(a2-3)Gal(b1-4)GlcNAc(b1-2)Man(a1-3)[GlcNAc(b1-4)][Neu5Ac(a2-3)Gal(b1-4)GlcNAc(b1-2)Man(a1-6)]Man(b1-4)GlcNAc(b1-4)GlcNAc
# Summary of the method: as §1
# [23] = target: Neu5Ac(a2-3)Gal(b1-4)GlcNAc(b1-2)Man(a1-3)[Neu5Ac(a2-3)Gal(b1-4)GlcNAc(b1-2)Man(a1-6)]Man(b1-4)GlcNAc(b1-4)[Fuc(a1-6)]GlcNAc
# Summary of the method: as §1
# [24] = target: Neu5Ac(a2-3)Gal(b1-4)GlcNAc(b1-2)[Neu5Ac(a2-3)Gal(b1-4)GlcNAc(b1-6)]Man(a1-6)[Neu5Ac(a2-3)Gal(b1-4)GlcNAc(b1-2)Man(a1-3)]Man(b1-4)GlcNAc(b1-4)GlcNAc
# Summary of the method: as §1
# [25] = target: Neu5Ac(a2-3)Gal(b1-4)[Fuc(a1-3)]GlcNAc(b1-3)Gal(b1-4)GlcNAc
# Summary of the method: as §1
# [26] = target: Neu5Ac(a2-3)Gal6S(b1-4)GlcNAc
# Summary of the method: as §1
# Neu5Ac(a2-3)GalNAc = target: Neu5Ac(a2-3)GalNAc
# Summary of the method: as §1
# Neu5Ac(a2-6)Gal(b1-4)Glc = target: Neu5Ac(a2-6)Gal(b1-4)Glc
# Summary of the method: as §1
# [27] = target: Neu5Ac(a2-6)Gal(b1-4)GlcNAc(b1-2)Man(a1-6)Man(b1-4)GlcNAc(b1-4)GlcNAc
# Summary of the method: as §1
# [28] = target: Neu5Ac(a2-6)Gal(b1-4)GlcNAc(b1-2)[Neu5Ac(a2-6)Gal(b1-4)GlcNAc(b1-4)]Man(a1-3)[GlcNAc(b1-4)][Neu5Ac(a2-6)Gal(b1-4)GlcNAc(b1-4)Man(a1-6)]Man(b1-4)GlcNAc(b1-4)GlcNAc
# Summary of the method: as §1
# [29] = target: Neu5Ac(a2-6)Gal(b1-4)GlcNAc(b1-3)Gal(b1-4)GlcNAc
# Summary of the method: as §1
# [30] = target: Neu5Ac(a2-6)Gal(b1-4)GlcNAc(b1-3)Gal(b1-4)GlcNAc(b1-3)GalNAc
# Summary of the method: as §1
# Neu5Ac(a2-6)GalNAc = target: Neu5Ac(a2-6)GalNAc
# Summary of the method: as §1
# [31] = target: Neu5Ac(a2-8)Neu5Ac(a2-8)Neu5Ac(a2-8)Neu5Ac(a2-3)[GalNAc(b1-4)]Gal(b1-4)Glc
# Summary of the method: as §1
# [32] = target: Neu5Ac9Ac(a2-3)Gal(b1-4)GlcNAc
# Summary of the method: as §1
# [33] = target: Neu5Gc(a2-8)Neu5Gc(a2-6)Gal(b1-4)GlcNAc
# Summary of the method: as §1
binder,measurement,setting,value
Cohesin-marm-DC-ASGPR-CRD (protein) LDITSHHHHHHDDLDAVRIKVDTVNAKPGDTVRIPVRFSGIPSKGIANCDFVYSYDPNVLEIIEIEPGDIIVDPNPDKSFDTAVYPDRKIIVFLFAEDSGTGAYAITKDGVFATIVAKVKEGAPNGLSVIKFVEVGGFANNDLVEQKTQFFDGGVNVGDTTEPATPTTPVTTPTTTDDLDAASCPINWVEHQGSCYWFSRSGKTWPEAERYCQLENTHLVVINSREEQNFVQAHLGSAYTWMGLSDPEGVWKWVDGTDYSSGFQNWKPGQPDDWQGHGLGGGEDCAHFHPDGRWNDDVCQRSYHWVCEAGLTQASQDSH,glycan array binding signal (z-score),Fuc(a1-2)Gal(b1-3)GalNAc,-0.443
same,glycan array binding signal (z-score),[1],-0.444
same,glycan array binding signal (z-score),[2],-0.449
same,glycan array binding signal (z-score),[3],3.71
same,glycan array binding signal (z-score),[4],2.96
same,glycan array binding signal (z-score),[5],2.04
same,glycan array binding signal (z-score),[6],2.91
same,glycan array binding signal (z-score),[7],2.99
same,glycan array binding signal (z-score),[8],2.6
same,glycan array binding signal (z-score),[9],3.78
same,glycan array binding signal (z-score),[10],2.92
same,glycan array binding signal (z-score),Gal(a1-3)Gal(b1-4)Glc,-0.398
same,glycan array binding signal (z-score),Gal(a1-4)GlcNAc,-0.402
same,glycan array binding signal (z-score),[11],-0.041
same,glycan array binding signal (z-score),Gal(b1-4)Glc6S,-0.377
same,glycan array binding signal (z-score),Gal(b1-4)GlcNAc(b1-2)Man,3.13
same,glycan array binding signal (z-score),[12],-0.44
same,glycan array binding signal (z-score),[13],-0.305
same,glycan array binding signal (z-score),[14],-0.304
same,glycan array binding signal (z-score),[15],-0.405
same,glycan array binding signal (z-score),[16],-0.069
same,glycan array binding signal (z-score),Gal3S4S(b1-4)GlcNAc,-0.425
same,glycan array binding signal (z-score),GalNAc3S(b1-4)GlcNAc,-0.449
same,glycan array binding signal (z-score),GalNAc6S(b1-4)GlcNAc,3
same,glycan array binding signal (z-score),[17],-0.449
same,glycan array binding signal (z-score),GlcNAc(b1-6)GalNAc,2.94
same,glycan array binding signal (z-score),Kdn(a2-3)Gal(b1-3)GalNAc,-0.362
same,glycan array binding signal (z-score),[18],-0.447
same,glycan array binding signal (z-score),[19],-0.452
same,glycan array binding signal (z-score),[20],-0.433
same,glycan array binding signal (z-score),[21],-0.449
same,glycan array binding signal (z-score),[22],-0.448
same,glycan array binding signal (z-score),[23],-0.449
same,glycan array binding signal (z-score),[24],-0.331
same,glycan array binding signal (z-score),[25],-0.388
same,glycan array binding signal (z-score),[26],-0.447
same,glycan array binding signal (z-score),Neu5Ac(a2-3)GalNAc,-0.435
same,glycan array binding signal (z-score),Neu5Ac(a2-6)Gal(b1-4)Glc,-0.421
same,glycan array binding signal (z-score),[27],-0.446
same,glycan array binding signal (z-score),[28],-0.368
same,glycan array binding signal (z-score),[29],-0.46
same,glycan array binding signal (z-score),[30],-0.378
same,glycan array binding signal (z-score),Neu5Ac(a2-6)GalNAc,3.16
same,glycan array binding signal (z-score),[31],3.12
same,glycan array binding signal (z-score),[32],-0.447
same,glycan array binding signal (z-score),[33],-0.447

# Source: the supplement of paper PMC8728848
